Measurements published in PubChem BioAssay.
The source made the active and inactive calls.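 Rule for the calls: active = compounds whose cell count with miR-34 switched on is under 0.7 times the count with it off; inactive = the rest.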

Assay: sensitizers of A549 cells to miR-34 induction, primary screen, imaging, A549 dox-inducible miR-34, nuclei and caspase counts (AID 1347080); note: test concentration not given here
Details: A549 miR-34 inducible, Hoechst nuclei count, 48 h
[1] = stronger effect = lower value, cell number ratio, induced over uninduced
[2] = measured here: relative caspase fold change +Dox/-Dox
[3] = measured here: total cells with miR-34 induction, stronger effect = lower value
[4] = measured here: total cells without miR-34 induction

CC#CCC(C)[C@H](O)/C=C/[C@@H]1[C@H]2C/C(=C\CCCC(=O)O)C[C@H]2C[C@H]1O (some centres not stated)
fold change [1]: 0.896 (inactive)
fold change [2]: 1.12
cell count [3]: 5570
cell count [4]: 6220

Nc1nc2[nH]c(=O)[nH]c2c(=O)[nH]1
fold change [1]: 0.901 (inactive)
fold change [2]: 0.746
cell count [3]: 6070
cell count [4]: 6740

CCCCC[C@@H](O)/C=C/[C@H]1[C@H](O)CC(=O)[C@@H]1C/C=C\CCCC(=O)O
fold change [1]: 0.971 (inactive)
fold change [2]: 1.57
cell count [3]: 6000
cell count [4]: 6180

CCCCC/C=C\C/C=C\C/C=C\C/C=C\CCCC(=O)OCC(O)CO (configuration not stated)
fold change [1]: 0.924 (inactive)
fold change [2]: 0.738
cell count [3]: 4970
cell count [4]: 5380

CC(C)(C)OC(=O)N1CCC(OCc2nc(-c3ccncc3)no2)CC1
fold change [1]: 1.03 (inactive)
fold change [2]: 0.58
cell count [3]: 5600
cell count [4]: 5430

CC#CCC(C)[C@@H](O)/C=C/[C@@H]1[C@H]2C/C(=C/CCCC(=O)O)C[C@H]2C[C@H]1O (some centres not stated)
fold change [1]: 0.965 (inactive)
fold change [2]: 2.36
cell count [3]: 5460
cell count [4]: 5660

CCCCC[C@H](O)/C=C/[C@@H]1[C@H](C/C=C\CCCC(=O)NCCO)[C@@H](O)C[C@H]1O
fold change [1]: 1.11 (inactive)
fold change [2]: 0.881
cell count [3]: 6440
cell count [4]: 5790

CCCCC1C(=O)CC[C@H]2[C@@H]1CC(=O)[C@@H]2C/C=C\CCCC(=O)O (some centres not stated)
fold change [1]: 1.07 (inactive)
fold change [2]: 1.48
cell count [3]: 5940
cell count [4]: 5580

O=C(O)CCC/C=C\C[C@@H]1[C@@H](/C=C/[C@@H](O)CCc2cccc(C(F)(F)F)c2)[C@H](O)C[C@@H]1O
fold change [1]: 1.01 (inactive)
fold change [2]: 1.2
cell count [3]: 5710
cell count [4]: 5640

CCCCCCCCCCCCCCCCC/C=C\C(=O)O
fold change [1]: 0.872 (inactive)
fold change [2]: 1
cell count [3]: 5170
cell count [4]: 5930

CCCCCCCC/C=C\CCCCCC(=O)O
fold change [1]: 0.938 (inactive)
fold change [2]: 0.407
cell count [3]: 5490
cell count [4]: 5860

CCCCCCCCCCCCCCCCCCCC(=O)NCCO
fold change [1]: 1.07 (inactive)
fold change [2]: 0.773
cell count [3]: 6530
cell count [4]: 6100

CCCCCCCCCC(=O)CC(=O)N[C@H]1CCOC1=O
fold change [1]: 0.908 (inactive)
fold change [2]: 0.275
cell count [3]: 6050
cell count [4]: 6660

O=C(O)CCC/C=C/C[C@@H]1[C@@H](/C=C/[C@@H](O)COc2cccc(C(F)(F)F)c2)[C@H](O)C[C@@H]1O
fold change [1]: 0.985 (inactive)
fold change [2]: 1.11
cell count [3]: 6470
cell count [4]: 6570

CCCCCCCCCCCCCCCCOC[C@H](COP(=O)([O-])OCCCCCC[N+](C)(C)C)OC(C)=O
fold change [1]: 0.912 (inactive)
fold change [2]: 1.73
cell count [3]: 5260
cell count [4]: 5770

C=C1O[C@@](CO)(n2cnc3c(N)ncnc32)[C@H](O)[C@@H]1O
fold change [1]: 0.941 (inactive)
fold change [2]: 1.1
cell count [3]: 4870
cell count [4]: 5180

O=C(O)CCCCCCCCCCCNC(=O)NC1CCCCC1
fold change [1]: 0.963 (inactive)
fold change [2]: 0.896
cell count [3]: 5580
cell count [4]: 5790

c1ccc([B-]2(c3ccccc3)[NH2+]CCO2)cc1
fold change [1]: 0.926 (inactive)
fold change [2]: 1.45
cell count [3]: 3950
cell count [4]: 4260

CCCCCC/C=C\CCCCCCCCCCOC(C)=O
fold change [1]: 0.943 (inactive)
fold change [2]: 0.538
cell count [3]: 5570
cell count [4]: 5900

CCCCC[C@](C)(O)/C=C/[C@@H]1[C@@H](C/C=C\CCCC(=O)OC)[C@@H](O)C[C@H]1O
fold change [1]: 0.977 (inactive)
fold change [2]: 1.61
cell count [3]: 6340
cell count [4]: 6490

CC/C=C\C/C=C\C/C=C\C/C=C\CCCCC(=O)OCC
fold change [1]: 1.03 (inactive)
fold change [2]: 1.28
cell count [3]: 5830
cell count [4]: 5650

CCCCC/C=C\C=C\[C@H](O)CCCCCCCC(=O)O
fold change [1]: 1.01 (inactive)
fold change [2]: 1.02
cell count [3]: 5810
cell count [4]: 5740

CCCCCCCC/C=C\CCCCCCCC(=O)c1nc2ncccc2o1
fold change [1]: 0.938 (inactive)
fold change [2]: 0.974
cell count [3]: 5390
cell count [4]: 5740

CCCCCCCC/C=C\CCCCCCCC(=O)C(F)(F)F
fold change [1]: 0.972 (inactive)
fold change [2]: 0.952
cell count [3]: 6200
cell count [4]: 6380

CCCCC[C@H](O)/C=C/[C@H]1[C@H](O)CC(=O)[C@@H]1CCCCCCCCC(=O)O
fold change [1]: 0.947 (inactive)
fold change [2]: 1.98
cell count [3]: 5400
cell count [4]: 5700

O=C(O)CCC/C=C\C[C@@H]1[C@@H](/C=C/[C@@H](O)C2Cc3ccccc3C2)[C@@H](F)C[C@@H]1O
fold change [1]: 0.86 (inactive)
fold change [2]: 2.11
cell count [3]: 4580
cell count [4]: 5320

CCCCCCCCCCCCCCCCC(=O)NCCO
fold change [1]: 1.04 (inactive)
fold change [2]: 0.673
cell count [3]: 6030
cell count [4]: 5800

O=C1O/C(=C/Br)CC[C@@H]1c1cccc2ccccc12
fold change [1]: 0.956 (inactive)
fold change [2]: 0.986
cell count [3]: 5530
cell count [4]: 5790

C/C=C/C[C@@H](C)[C@@H](O)[C@H]1C(=O)N[C@@H](CC)C(=O)N(C)CC(=O)N(C)[C@@H](CC(C)C)C(=O)N[C@@H](C(C)C)C(=O)N(C)[C@@H](CC(C)C)C(=O)N[C@@H](C)C(=O)NC(C)C(=O)N(C)[C@@H](CC(C)C)C(=O)N(C)[C@@H](CC(C)C)C(=O)N(C)[C@@H](C(C)C)C(=O)N1C (some centres not stated)
fold change [1]: 1.02 (inactive)
fold change [2]: 1.6
cell count [3]: 2270
cell count [4]: 2230

CCCCC/C=C\C/C=C\CCCC/C=C\CCCC(=O)O
fold change [1]: 0.985 (inactive)
fold change [2]: 0.344
cell count [3]: 5360
cell count [4]: 5440

CCCCC/C=C\C/C=C\CCCCCCCC(=O)OC[C@H](O)CO
fold change [1]: 0.698 (active)
fold change [2]: 0.477
cell count [3]: 4490
cell count [4]: 6430

CCC(C)[C@H]1O[C@]2(C=C[C@@H]1C)C[C@@H]1C[C@@H](C/C=C(\C)[C@@H](OC3C[C@H](OC)C(O[C@H]4C[C@H](OC)[C@@H](NC(C)=O)[C@H](C)O4)[C@H](C)O3)[C@@H](C)/C=C/C=C3\CO[C@@H]4[C@H](O)C(C)=C[C@@H](C(=O)O1)[C@]34O)O2 (some centres not stated)
fold change [1]: 1.03 (inactive)
fold change [2]: 0.79
cell count [3]: 4370
cell count [4]: 4250

C=C(N)N[C@@H](CCC(=O)O)C(=O)O
fold change [1]: 0.873 (inactive)
fold change [2]: 0.849
cell count [3]: 8430
cell count [4]: 9660

CCCCC[C@H](O)/C=C/[C@H]1[C@H](O)CC(=O)[C@@H]1CC(=O)CCCCC(=O)O
fold change [1]: 0.96 (inactive)
fold change [2]: 1.25
cell count [3]: 6410
cell count [4]: 6680

Clc1ccc(/C=C/c2cc(Cl)cc(Cl)c2)cc1
fold change [1]: 1.02 (inactive)
fold change [2]: 0.743
cell count [3]: 5370
cell count [4]: 5270

CCCCC[C@](C)(O)/C=C/[C@@H]1[C@@H](C/C=C\CCCC(=O)O)[C@@H](O)C[C@H]1O
fold change [1]: 0.971 (inactive)
fold change [2]: 1.48
cell count [3]: 5410
cell count [4]: 5570

O=C(O)CCC/C=C/C[C@@H]1[C@@H](CC[C@@H](O)CCc2ccccc2)[C@H](O)C[C@@H]1O
fold change [1]: 0.961 (inactive)
fold change [2]: 1.3
cell count [3]: 5820
cell count [4]: 6060

Cc1ccccc1C#Cc1ccc(CCC(=O)O)cc1
fold change [1]: 1.11 (inactive)
fold change [2]: 1.21
cell count [3]: 6610
cell count [4]: 5930

CCCCC(C)(C)[C@H](O)/C=C/[C@H]1[C@H](O)CC(=O)[C@@H]1CCCCCCC(=O)O
fold change [1]: 0.94 (inactive)
fold change [2]: 1.17
cell count [3]: 5660
cell count [4]: 6020

CC(C)ON(CC(=O)NO)S(=O)(=O)c1ccc(-c2ccccc2)cc1
fold change [1]: 0.989 (inactive)
fold change [2]: 1.73
cell count [3]: 6160
cell count [4]: 6240

CCCCC[C@](C)(O)/C=C/[C@H]1C(=O)C[C@H](O)[C@@H]1C/C=C\CCCC(=O)O
fold change [1]: 1.01 (inactive)
fold change [2]: 0.91
cell count [3]: 5200
cell count [4]: 5160

CCCCC[C@H](O)/C=C/[C@H]1CCC(=O)[C@@H]1C/C=C\CCCC(=O)O
fold change [1]: 0.932 (inactive)
fold change [2]: 1.35
cell count [3]: 6060
cell count [4]: 6510

CC/C=C\C/C=C\C/C=C\C/C=C\CCCCCCC(=O)O
fold change [1]: 1.03 (inactive)
fold change [2]: 1
cell count [3]: 5320
cell count [4]: 5150

CCCCC[C@H](O)/C=C/[C@H]1C=CC(=O)[C@H]1CCCCCCC(=O)O
fold change [1]: 0.88 (inactive)
fold change [2]: 1.97
cell count [3]: 5070
cell count [4]: 5760

O=C(O)CCC/C=C\C[C@H]1C(=O)C[C@@H](O)[C@@H]1/C=C/[C@@H](O)Cc1ccccc1
fold change [1]: 0.985 (inactive)
fold change [2]: 1.05
cell count [3]: 5810
cell count [4]: 5900

NC(=NCC[C@H](N)C(=O)O)NO
fold change [1]: 0.915 (inactive)
fold change [2]: 0.994
cell count [3]: 4720
cell count [4]: 5160

CCCCC/C=C\C/C=C\C/C=C\CCCCC(=O)OC
fold change [1]: 1.06 (inactive)
fold change [2]: 0.952
cell count [3]: 6900
cell count [4]: 6530

CCCCC[C@H](O)/C=C/[C@H]1C(=O)C[C@H](O)[C@@H]1C/C=C\CCCC(=O)NC(CO)CO
fold change [1]: 0.913 (inactive)
fold change [2]: 1.9
cell count [3]: 5680
cell count [4]: 6220

CCCCCCCCCCCCCCCC(=O)OCC
fold change [1]: 0.854 (inactive)
fold change [2]: 0.575
cell count [3]: 5080
cell count [4]: 5950

CCCCCCCC/C=C\CCCCCCCC(=O)NCCS(=O)(=O)O
fold change [1]: 0.992 (inactive)
fold change [2]: 0.63
cell count [3]: 6150
cell count [4]: 6200

CCCCC/C=C\C/C=C\C/C=C\C/C=C\CCCC(=O)OCC
fold change [1]: 0.807 (inactive)
fold change [2]: 0.655
cell count [3]: 5170
cell count [4]: 6410

O=C(O)CCCCCC[C@@H]1C(=O)NC(=O)N1CCC(O)C1CCCCC1 (some centres not stated)
fold change [1]: 1.01 (inactive)
fold change [2]: 2.01
cell count [3]: 5520
cell count [4]: 5460

CC(=O)c1ncc([C@@H](O)[C@H](O)[C@H](O)CO)[nH]1
fold change [1]: 0.931 (inactive)
fold change [2]: 2.05
cell count [3]: 5900
cell count [4]: 6330

COc1ccc2c(c1)c(CC(=O)SC[C@H](NC(C)=O)C(=O)OCCCCO[N+](=O)[O-])c(C)n2C(=O)c1ccc(Cl)cc1
fold change [1]: 1.08 (inactive)
fold change [2]: 0.702
cell count [3]: 6270
cell count [4]: 5810

Cc1c(C)c2c(c(C)c1O)CCC(C)(CCCC(C)C(=O)O)O2 (configuration not stated)
fold change [1]: 0.962 (inactive)
fold change [2]: 0.303
cell count [3]: 5890
cell count [4]: 6120

CCCCC[C@H](O)/C=C/[C@@H]1C(C/C=C\CCCCN(C)C)[C@@H](O)C[C@H]1O (some centres not stated)
fold change [1]: 0.95 (inactive)
fold change [2]: 1.02
cell count [3]: 5640
cell count [4]: 5940

CC/C=C\C/C=C\C/C=C\C/C=C\CCCCC(=O)O
fold change [1]: 0.875 (inactive)
fold change [2]: 0.773
cell count [3]: 5720
cell count [4]: 6540

COc1ccc2c(c1)c(CC(=O)Nc1ccc(NC(C)=O)cc1)c(C)n2C(=O)c1ccc(Cl)cc1
fold change [1]: 1.05 (inactive)
fold change [2]: 1.43
cell count [3]: 5880
cell count [4]: 5610
